Kir21 block – inhibitors of mouse Kir2.1 inward-rectifier potassium channel; P35561; B-score at 10 µM; HEK293-Kir2.1, FluxOR thallium flux fluorescence; active compounds read low; actives 0.85% (n = 310,000); AID 1672;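 active = fluorescence ratio B-score at or below minus 3 SD of library scores, with starting-brightness B-score within 2 SD, cut at about -4.2 in these data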;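 note: channel flux triggered by added potassium and thallium sulfate stimulus; B-score of peak minus minimum fluorescence over baseline after thallium stimulus; more negative B-score means stronger Kir2.1 block with less thallium influx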
Target sequence (P35561 whole entry, looked up): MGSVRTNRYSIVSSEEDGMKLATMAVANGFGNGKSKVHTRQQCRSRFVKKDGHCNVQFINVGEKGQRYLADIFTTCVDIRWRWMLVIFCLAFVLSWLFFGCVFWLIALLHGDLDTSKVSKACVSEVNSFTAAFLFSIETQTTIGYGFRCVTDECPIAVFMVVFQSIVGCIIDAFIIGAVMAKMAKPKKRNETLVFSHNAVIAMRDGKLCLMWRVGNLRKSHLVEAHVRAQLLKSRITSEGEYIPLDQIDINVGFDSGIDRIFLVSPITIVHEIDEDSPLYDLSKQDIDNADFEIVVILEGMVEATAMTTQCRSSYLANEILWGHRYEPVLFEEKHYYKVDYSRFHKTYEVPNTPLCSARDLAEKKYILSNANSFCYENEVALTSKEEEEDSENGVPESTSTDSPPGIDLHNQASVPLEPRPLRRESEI
GPR7 antag – human neuropeptides B/W receptor 1 antagonism | AID 1861 | actives 1.1% (n = 290,000) | inhibition, % at 4.4 µM | GPR7-expressing cells, fluorescence antagonist assay; in the data active = inhibition above about 16%, passing the limit was not always enough;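 note: cells stimulated with the agonist NPW; 0% = agonist with vehicle and 100% = vehicle without agonist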
CHT PAM – allosterically activates the human high affinity choline transporter | Q9GZV3 | CHT-expressing cells, membrane potential dye, choline EC20; active compounds read high; LV-AA mutant CHT in HEK293 cells | actives 0.49% (n = 310,000) | B-score at 10 µM | AID 488977;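 active = initial fluorescence not abnormally high and integrated response B-score, plate-corrected, over 3 SD above library mean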
TMEM16A inh – inhibitors of mouse TMEM16A calcium-activated chloride channel; HEK293 TMEM16A/YFP iodide influx fluorescence, ionomycin; normalized B-score (activity score, 25-100; higher = stronger inhibition) at 10 µM; actives 1.2% (n = 310,000); AID 588511;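 active = ratio plate-corrected score three or more library SD toward inhibition, starting fluorescence score within five deviations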;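 note: score derived from kinetic fluorescence span divided by baseline fluorescence per well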
CHT inh – inhibitors of human choline transporter CHT; actives 0.86% (n = 310,000); B-score at 10 µM; AID 488975; CHT-expressing cells, membrane potential dye, choline response; active compounds read low; Q9GZV3;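 active = B-score over 3 SD under the library average, and starting fluorescence ratio not unusually high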;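 note: choline stimulus applied at its EC90 after an EC20 pre-addition; B-score computed on integrated fluorescence ratio after choline addition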
TMEM16A act – mouse TMEM16A channel activation, primary screen. B-score at 10 µM. AID 623877. Q8BHY3. actives 0.3% (n = 340,000). HEK293 TMEM16A/YFP-H148Q/I152L, iodide quench fluorescence; active compounds read low;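 active = fluorescence-ratio B-score plate-corrected deviation score at least 3 library SD below zero, with starting fluorescence score within 5 deviations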;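 note: channel opened by trigger with iodide after compound preincubation; score built on the fluorescence ratio of max minus min over baseline; more negative score means more quench and so TMEM16A activation or potentiation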
TMEM16A reconf – reconfirmed blocker of mouse TMEM16A calcium-activated chloride channel; shares compounds with TMEM16A inh; HEK293 TMEM16A/YFP-H148Q, iodide quench fluorescence; ionomycin added to raise cell calcium; inhibition, % at 10 µM; actives 39% (n = 2,300); AID 652189;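 active = mean duplicate percent inhibition, scaled so buffer wells are 0 and the reference blocker 100, over three buffer SD above buffer mean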
HEK293 Ca mobil – calcium mobilization counter-screen hit for TMEM16A inhibitor series; shares compounds with TMEM16A inh; TMEM16A/YFP HEK293, Fluo4 calcium mobilization; calcium response (% of ionomycin), % at 10 µM; actives 2% (n = 2,300); AID 652231;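 active = duplicate-averaged calcium signal over 20% of the ionomycin maximum, relative to buffer baseline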;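 note: each well's signal is peak minus trough fluorescence divided by its pre-addition baseline; 0% = buffer wells and 100% = ionomycin wells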
YFP-HEK293 quench – counter-screen for TMEM16A inhibitors: effect in parental YFP-HEK293 cells | AID 652233 | 2,300 tested, under 10 active | YFP ratio F(max-min)/F0 at 10 µM | iodide YFP quench, ionomycin | shares compounds with TMEM16A inh;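 active = yellow fluorescent protein signal ratio exceeding the buffer control mean by over 5 SD of those controls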;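 note: ratio is mean of duplicate wells from kinetic YFP trace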
ClC-1 inh – selectivity of TMEM16A inhibitors: inhibition of rat ClC-1 chloride channel; shares compounds with TMEM16A inh; CHO ClC-1-YFP, iodide influx fluorescence quench; iodide control reads 0, buffer control 100; ratio percent, % at 10 µM; 2,300 tested, under 10 active;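 active = duplicate-mean ratio percent above the mean of iodide-only control wells, which defines zero, plus 5 of their SD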;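 note: higher percent means stronger block of ClC-1 iodide influx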
The depositor's hits bear a star; i = inactive; . = no result shown. Rows were chosen to be rich in hits. Some 3.7% of all compounds tested hit in one or more screens of this group.

SMILES	Kir21 block	GPR7 antag	CHT PAM	TMEM16A inh	CHT inh	TMEM16A act	TMEM16A reconf	HEK293 Ca mobil	YFP-HEK293 quench	ClC-1 inh
COc1ccccc1C1=NOC(C)(c2nnc(Cc3ccccc3)o2)C1 (stereo unspecified)	-1.8	.	i	i	i	i	.	.	.	.
CCCOC(=O)c1ccc(Oc2c(-c3ccc(OC)cc3O)n[nH]c2C)cc1	0.02	-22	i	i	i	i	.	.	.	.
O=c1nc(N2CCCC2)nc(N2CCCC2)[nH]1	0.52	-1	i	i	i	i	.	.	.	.
CCC(Sc1nc(C)cc(=O)[nH]1)C(=O)Nc1nc(-c2ccccc2)cs1 (stereo unspecified)	-1.7	-9	i	25*	i	i	43%*	i	-1.1	-10
COc1ccccc1C1(O)CCN(CC(=O)Nc2nc(-c3ccccc3)cs2)CC1	0.15	6	i	100*	i	i	23%*	i	-0.73	-2
Cc1[nH]c2ccccc2c1C(=O)/C=C\c1ccccc1Cl	0.42	-5	i	i	i	i	.	.	.	.
Cc1cccc(C)c1NC(=S)N1CCCN(Cc2ccc(F)cc2)C1	-0.06	-3	i	i	i	i	.	.	.	.
O=C(c1cccs1)N1CCN(C(=O)C2CCCO2)CC1 (stereo unspecified)	0.92	4	i	100*	i	i	i	i	-1	3
CN1C(=O)/C(=C/c2ccc(OC(=O)c3ccco3)cc2)SC1=S	-0.25	-8	i	i	i	i	i	i	-1.2	-22
O=C(NC1CCCC1)C(c1cccnc1)N(C(=O)c1csnn1)c1ccc(F)cc1 (stereo unspecified)	0.5	-10	i	i	i	i	.	.	.	.
CC1CC(c2ccccc2)n2nc(N3C(=O)c4ccccc4C3=O)nc2N1 (stereo unspecified)	-2.6	-6	i	25*	i	i	i	i	-1.2	-14
NNC(=O)CCN(Cc1ccco1)S(=O)(=O)c1ccc(Cl)cc1	0.87	-14	i	i	i	i	.	.	.	.
CCOc1cc2[nH]c(=S)n(Cc3ccc(C(=O)NCC(OC)OC)cc3)c(=O)c2cc1OCC	-0.7	0	i	100*	i	i	i	i	-1.1	-6
CC/C(=N\OC(=O)c1ccc(OC(C)C)cc1)c1ccc(C)cc1	-1	-5	i	100*	i	i	i	i	-1.3	-23
COc1ccccc1CN(C)CC(=O)Nc1ccc(Cl)cc1F	-2.3	-10	i	i	i	i	.	.	.	.
NS(=O)(=O)c1cccc(NC(=O)COC(=O)Cc2n[nH]c(=O)c3ccccc23)c1	.	.	.	.	.	i	.	.	.	.
CCOc1ccccc1C(=O)OCC(=O)Nc1ccc(N2CCCCC2)cc1	1.3	6	i	i	i	i	.	.	.	.
COc1ccccc1OCC(=O)Nc1oc(-c2ccccc2)c(-c2ccccc2)c1C#N	.	-10	i	25*	i	i	29%*	i	-0.65	-15
COCC(N)(c1ccccc1)c1nc2ccccc2n1C (stereo unspecified)	0.21	-2	i	25*	i	i	i	i	-1.2	-6
COC(=O)c1sc(NC(=O)C2CCCO2)c(C(=O)OC)c1C (stereo unspecified)	-0.32	-7	i	25*	i	i	i	i	-1.2	-17
Cn1ncc2c(N3CCN(c4ccc(Cl)c(Cl)c4)CC3)ncnc21	0.15	15	i	25*	i	i	i	i	-1.1	-16
Cc1ccc(NC(=S)NC(C)CCc2ccccc2)cc1C (stereo unspecified)	-2	-5	i	i	i	i	.	.	.	.
CC(C)(C)NC(=O)NC(=O)CSc1ccc(S(=O)(=O)N2CCCCC2)cn1	.	.	.	.	.	i	.	.	.	.
CCC(=O)Oc1ccc(C/C(=N\O)c2ccc(O)cc2O)o1	0.14	11	i	25*	i	i	24%*	i	-0.93	-20
CC(C)c1nc2cc(C(=O)N3CCNC(=O)C3c3cccc(F)c3)ccc2o1 (stereo unspecified)	1.6	2	i	i	i	i	.	.	.	.
SMILES	Kir21 block	GPR7 antag	CHT PAM	TMEM16A inh	CHT inh	TMEM16A act	TMEM16A reconf	HEK293 Ca mobil	YFP-HEK293 quench	ClC-1 inh
COc1ccc(CCNC(=S)N2CCC(Cc3ccccc3)CC2)cc1OC	-1.5	-4	i	100*	i	i	i	i	-1	-14
CCSc1nc(C)cc(C)c1S(=O)(=O)c1ccccc1C	-3.5	-6	i	100*	i	i	i	i	-1.1	-6
CCC(=O)Nc1ccc(C(=O)Cn2ncc(Cl)c(Cl)c2=O)cc1	-0.56	6	i	i	i	i	.	.	.	.
COc1cccc(CNC(=O)c2cccc(S(=O)(=O)N3CCN(Cc4ccccc4)CC3)c2)c1	.	.	.	.	.	i	.	.	.	.
Cc1cc(NS(=O)(=O)c2c(C(=O)N3CCOCC3)c(C)n(C)c2C)ccc1Br	0.25	9	i	i	i	i	.	.	.	.
CCc1nc(SCc2nnc(-c3ccc(C)cc3)o2)c2c(C)c(C)sc2n1	0.52	-12	i	i	i	.	i	i	-1.2	-8
O=S(=O)(Nc1nc2ccccc2nc1OCC(F)(F)F)c1cccs1	0.05	-8	i	25*	i	i	i	i	-0.95	-1
O=C(c1ccccc1)c1ccc2ccccc2c1	.	.	.	.	.	i	.	.	.	.
COc1ccc(C(=O)c2c[nH]c(C(=O)N=CN(C)C)c2)cc1	0.13	-2	i	i	i	i	.	.	.	.
CCOc1ccccc1NC(=O)Nc1c(C)n(-c2ccccc2)c(=O)n1C	-0.13	-4	i	100*	i	i	i	i	-0.81	-1
Cc1ccc(-c2csc(NC(=O)CSC3=NCCS3)n2)cc1	-0.74	6	i	100*	i	i	51%*	i	-0.9	-14

Compound activity (PubChem BioAssay)
